Test results published in PubChem BioAssay.

Columns and labels:
[1] = tested on: Botulinum neurotoxin type F light chain protease (Clostridium botulinum); test: Botulinum neurotoxin type F light chain protease inhibition, multiplex microsphere flow cytometry, validation set (AID 588459); conditions: multiplex microsphere protease substrate cleavage assay, at 10 µM, active compounds read high
[2] = molecular target: Botulinum neurotoxin type A (Clostridium botulinum) (UniProt P0DPI0); test: BoNT/A light chain protease inhibitors, biochemical, multiplex microsphere flow cytometry, validation set (AID 588460); conditions: at 10 µM, active compounds read high
Botulinum neurotoxin type A (Clostridium botulinum), sequence (P0DPI0 whole entry, looked up): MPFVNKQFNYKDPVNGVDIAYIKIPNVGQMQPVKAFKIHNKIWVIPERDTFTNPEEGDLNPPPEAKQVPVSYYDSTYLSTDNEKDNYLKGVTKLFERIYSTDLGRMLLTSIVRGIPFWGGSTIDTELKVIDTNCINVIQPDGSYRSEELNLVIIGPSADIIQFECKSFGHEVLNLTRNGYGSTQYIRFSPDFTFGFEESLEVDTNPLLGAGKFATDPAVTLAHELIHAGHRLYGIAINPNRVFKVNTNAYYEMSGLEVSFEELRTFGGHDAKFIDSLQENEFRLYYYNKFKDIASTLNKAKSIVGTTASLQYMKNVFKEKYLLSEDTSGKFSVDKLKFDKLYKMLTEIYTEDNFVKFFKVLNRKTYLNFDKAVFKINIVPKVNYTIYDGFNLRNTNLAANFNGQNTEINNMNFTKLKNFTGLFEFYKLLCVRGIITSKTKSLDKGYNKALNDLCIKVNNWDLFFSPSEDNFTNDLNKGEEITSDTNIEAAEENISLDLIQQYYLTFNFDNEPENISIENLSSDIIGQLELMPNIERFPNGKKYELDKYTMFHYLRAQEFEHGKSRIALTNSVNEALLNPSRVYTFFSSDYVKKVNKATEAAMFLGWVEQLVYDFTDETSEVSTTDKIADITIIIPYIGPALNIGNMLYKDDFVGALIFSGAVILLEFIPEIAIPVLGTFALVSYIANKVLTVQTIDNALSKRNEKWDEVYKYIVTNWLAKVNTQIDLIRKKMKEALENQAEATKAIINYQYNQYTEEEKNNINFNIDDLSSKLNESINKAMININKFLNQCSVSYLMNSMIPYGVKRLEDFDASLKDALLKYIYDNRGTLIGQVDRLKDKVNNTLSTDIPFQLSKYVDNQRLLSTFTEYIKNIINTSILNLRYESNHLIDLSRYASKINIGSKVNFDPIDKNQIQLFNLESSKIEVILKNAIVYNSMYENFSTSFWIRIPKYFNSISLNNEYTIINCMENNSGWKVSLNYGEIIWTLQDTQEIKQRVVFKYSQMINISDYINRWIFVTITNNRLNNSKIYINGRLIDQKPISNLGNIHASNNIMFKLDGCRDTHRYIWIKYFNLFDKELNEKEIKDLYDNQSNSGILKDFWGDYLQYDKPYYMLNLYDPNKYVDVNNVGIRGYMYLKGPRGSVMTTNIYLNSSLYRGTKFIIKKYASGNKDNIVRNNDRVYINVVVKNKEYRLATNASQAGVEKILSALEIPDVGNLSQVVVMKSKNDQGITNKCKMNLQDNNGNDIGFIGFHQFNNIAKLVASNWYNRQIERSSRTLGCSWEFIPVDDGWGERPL

[3] = molecular target: Lethal factor (Bacillus anthracis) (UniProt P15917); test: Lethal factor protease inhibitors, Bacillus anthracis, multiplex microsphere cleavage assay, validation set (AID 588461); conditions: flow cytometry, at 10 µM, active compounds read high
Lethal factor (Bacillus anthracis), sequence (P15917 whole entry, looked up): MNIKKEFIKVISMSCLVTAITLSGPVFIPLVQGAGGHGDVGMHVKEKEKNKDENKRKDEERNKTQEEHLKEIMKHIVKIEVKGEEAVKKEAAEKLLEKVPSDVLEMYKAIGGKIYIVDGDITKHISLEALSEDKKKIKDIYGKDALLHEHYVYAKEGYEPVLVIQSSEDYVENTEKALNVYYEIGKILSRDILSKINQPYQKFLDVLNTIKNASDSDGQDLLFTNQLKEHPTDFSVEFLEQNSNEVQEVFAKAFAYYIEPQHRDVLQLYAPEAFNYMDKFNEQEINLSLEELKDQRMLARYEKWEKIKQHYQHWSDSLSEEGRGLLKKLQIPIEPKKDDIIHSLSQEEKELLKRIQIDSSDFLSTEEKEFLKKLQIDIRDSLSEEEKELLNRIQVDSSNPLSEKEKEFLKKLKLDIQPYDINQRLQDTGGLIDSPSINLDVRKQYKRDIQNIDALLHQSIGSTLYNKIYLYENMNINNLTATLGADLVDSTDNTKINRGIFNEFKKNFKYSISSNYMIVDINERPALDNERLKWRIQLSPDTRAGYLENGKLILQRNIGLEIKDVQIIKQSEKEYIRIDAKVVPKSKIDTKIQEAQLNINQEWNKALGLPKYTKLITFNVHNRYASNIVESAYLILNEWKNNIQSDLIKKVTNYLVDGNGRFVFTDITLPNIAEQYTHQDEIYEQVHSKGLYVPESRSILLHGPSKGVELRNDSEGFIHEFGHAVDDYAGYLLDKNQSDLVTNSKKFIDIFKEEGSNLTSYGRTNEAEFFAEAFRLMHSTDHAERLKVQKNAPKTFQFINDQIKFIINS

Measured: inhibition

CC(=O)Oc1ccc2occ(/C=N/c3cc(=O)[nH]c(=S)[nH]3)c(=O)c2c1
inactive: [1] 2% | [2] 0.7% | [3] -4.2%

O=C1c2ccccc2N2C(=O)c3ccccc3C2N1Cc1ccco1 (stereo not drawn)
inactive: [1] 3.3% | [2] 0.7% | [3] 2.8%

O=C(NCCc1nc2ccccc2[nH]1)c1cccc(Br)c1
inactive: [1] -3.2% | [2] -1.3% | [3] -7.9%

COc1ccc(CNC(=O)N[C@H](C(=O)O)C(C)C)cc1OC
inactive: [1] -0.7% | [2] -1.2% | [3] -8.3%

CCc1cc2c(=O)c(-c3ccc4c(c3)OCCO4)coc2c(CN2CCCCC2C)c1O (stereo not drawn)
inactive: [1] 2.5% | [2] 0.3% | [3] -1%

CC(C)N(C(=O)Cc1ccccc1[N+](=O)[O-])C(C)C
inactive: [1] -0.6% | [2] -2% | [3] -1.5%

CC(=O)Oc1ccc2c(=O)c(Oc3ccccc3[N+](=O)[O-])coc2c1
inactive: [1] 0.2% | [2] -1.2% | [3] -6.2%

CCCCCCCCNC(C)C(O)c1ccc(SC(C)C)cc1 (stereo not drawn)
inactive: [1] -4.9% | [2] -1.5% | [3] -9.4%

CCOc1ccc(CCn2c(-c3ccco3)nc3ccccc3c2=O)cc1OCC
inactive: [1] 3.5% | [2] -0.4% | [3] 11.4%

CC(=O)C1=C(O)C(=O)N(Cc2cccnc2)C1c1ccc(C(C)C)cc1 (stereo not drawn)
inactive: [1] 3.2% | [2] 4.3% | [3] 7%

N=c1nc(N2CCCCC2)cc(N)n1O
inactive: [1] -2.3% | [2] -0.7% | [3] 0.9%
